HEK293 tox – Cytotoxic Profiling in HEK 293 Cell Line of Diverse Libraries Using Quantitative High-Throughput Screening. AID 1345083, 2018. Potency, µM (highest dose often 115 µM), for inactives: at the top dose activity change, negative = cytotoxicity, usual class: inhibitors. HEK 293 viability, ATP luminescence (CellTiter-Glo), 48-72 h. 6.6% of 94,000 active; further: on the % scale 0 is the no-effect control and ±100 the full control effect; nearly all actives have a fitted effect of over 60% in size
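HEK 293 cells seeded at 250 cells/well were exposed to compound for 48 or 72 hr at 37 degree Celsius. Viability taken as ATP content by CellTiter-Glo luminescence.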
NIH3T3 tox – Cytotoxic Profiling in NIH 3T3 Cell Line of Diverse Libraries Using Quantitative High-Throughput Screening; Potency, µM (doses to about 96.7 µM), without a hit: at the top dose activity change, negative = cytotoxicity, most hits filed as inhibitors; NIH 3T3 viability, CellTiter-Glo ATP luminescence, 48-72 h; 4.3% of 94,000 active; AID 1345082, 2018; further: on the % scale 0 is the no-effect control and ±100 the full control effect; nearly all actives have a fitted effect of over 55% in size
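Cells were seeded at 400 per well, treated with pin-transferred compound, and kept 48 or 72 hr at 37 °C before CellTiter-Glo addition and luminescence imaging of cellular ATP.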
NPR1 antag – Natriuretic polypeptide receptor (hNpr1) antagonism - Primary qHTS; Potency, µM (titrated, usually from 46.3 µM), for inactives: at the highest dose activity change, negative = inhibition, most hits filed as inhibitors; Atrial natriuretic peptide receptor 1 (Homo sapiens), P16066; HEK293 hNpr1 GloSensor cGMP, ANP-stimulated luminescence; 1.6% of 76,000 active; AID 1347048, 2019; calls by dose curve; further: on the % scale 0 is the no-effect control and ±100 the full control effect; nearly all actives have a fitted effect of over 60% in size
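HEK293 cells stably expressing human Npr1 and cGMP GloSensor pGS-40F, loaded 2 h with 2% GloSensor reagent, given compound 30 min at room temperature. Luminescence read before and 20 min after 0.1 nM hNppA.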
SNCA expr inh – Primary qHTS assay for inhibitors of alpha-synuclein gene (SNCA) expression; HEK-293 SNCA-luciferase knock-in, luminescence, 24 h; Potency, µM (doses to about 57.2 µM), for inactives: at the top dose activity change, negative = inhibition, most hits filed as inhibitors; 0.17% of 140,000 active; AID 1671194, 2021;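 further: plate controls were DMSO cells for no effect and cell-free wells for full effect; nearly all actives have a fitted effect of over 45% in size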
SNCA viab count – GF-AFC viability counterscreen for inhibitors of alpha-synuclein gene (SNCA) expression; AID 1671193, 2021; HEK-293-SNCA-luc viability, GF-AFC fluorescence, 24 h; Potency, µM (highest dose often 57.1 µM), for inactives: at the highest dose activity change, negative = cytotoxicity, hits mostly cytotoxic; 0.12% of 150,000 active;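 further: 0% = DMSO-treated cells and -100% = medium-only wells without cells; nearly all actives have a fitted effect of over 30% in size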
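Cytotoxicity counterscreen: after 24 h compound treatment of genome-edited SNCA-luciferase HEK-293 cells, live-cell protease substrate GF-AFC read by fluorescence after 30 min; activity scaled between DMSO (0%) and medium-only (-100%), curves Hill-fitted.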
FLuc inh-1 – Firefly luciferase inhibition profiling of diverse chemical library using quantitative high-throughput screening; Luciferin 4-monooxygenase (Photinus pyralis), P08659; purified P. pyralis luciferase, luminescence, biochemical; Potency, µM (series often up to 115 µM), most hits filed as inhibitors; 2.5% of 76,000 active; further: on the % scale 0 is the no-effect control and ±100 the full control effect; nearly all actives have a fitted effect of over 65% in size
Target sequence (P08659 whole entry, looked up): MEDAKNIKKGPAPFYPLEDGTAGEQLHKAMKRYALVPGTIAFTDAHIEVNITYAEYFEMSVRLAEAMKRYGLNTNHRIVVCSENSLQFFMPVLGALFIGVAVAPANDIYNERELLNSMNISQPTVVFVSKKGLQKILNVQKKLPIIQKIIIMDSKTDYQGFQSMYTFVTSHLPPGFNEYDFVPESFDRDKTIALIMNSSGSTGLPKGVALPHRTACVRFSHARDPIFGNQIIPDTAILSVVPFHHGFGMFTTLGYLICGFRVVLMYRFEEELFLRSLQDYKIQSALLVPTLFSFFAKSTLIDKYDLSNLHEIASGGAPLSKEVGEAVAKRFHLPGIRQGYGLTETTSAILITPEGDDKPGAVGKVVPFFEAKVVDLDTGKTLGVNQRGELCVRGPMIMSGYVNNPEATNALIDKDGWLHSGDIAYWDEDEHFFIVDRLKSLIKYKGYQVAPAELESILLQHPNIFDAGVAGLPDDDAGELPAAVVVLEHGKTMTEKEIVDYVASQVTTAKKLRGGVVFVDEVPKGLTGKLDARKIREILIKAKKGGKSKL
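Biochemical qHTS: compound (6-point titration) added to 10uM D-luciferin plus 10uM ATP in Tris acetate pH 7.5 buffer with Mg, Tween-20 and BSA, then purified enzyme at 10nM; light output imaged.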
FLuc SDR no ATP – Firefly luciferase (FLuc-C-HiBiT) SDR gain of signal screen - without ATP | shares compounds with FLuc inh-1 | Purified FLuc-C-HiBiT, Nano-Glo HiBiT luminescence, no ATP | Potency, µM (highest dose often 32.7 µM), for the others: at the top dose activation (signal gain), actives largely listed as activators | 7.8% of 1,300 active | AID 1963318, 2024; further: nearly all actives have a fitted effect of over 55% in size
FLuc SDR ATP – Firefly luciferase (FLuc-C-HiBiT) SDR gain of signal screen - plus ATP; shares compounds with FLuc inh-1; purified FLuc-C-HiBiT + ATP, HiBiT complementation luminescence; Potency, µM (series often up to 32.7 µM), for the others: top-dose activation (gain of signal), hits mostly activators; 8.7% of 1,300 active;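 further: signal reports ligand binding via conformational change of the enzyme rather than luciferase catalysis; % of control where 0% means no effect; nearly all actives have a fitted effect of over 55% in size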
FLuc inh-2 – Firefly luciferase (FLuc-C-HiBiT) enzymatic inhibition screen - Functional assay | shares compounds with FLuc inh-1 | purified FLuc-C-HiBiT enzyme, luciferin luminescence | Potency, µM (highest dose often 32.7 µM), for inactives: top-dose activity change, negative = inhibition, actives largely listed as inhibitors | 42% of 1,300 active | AID 1963320, 2024; further: on the % scale 0 is the no-effect control and ±100 the full control effect; nearly all actives have a fitted effect of over 70% in size
Starred values were filed as active, the others as inactive; i = inactive; ? = inconclusive; . = not tested or not shown; [ ] = dose if it differs, or a comment. In the library only some 7.4% were active in any assay of this set; here they are far more common. Unless noted, the call rests on the fitted dose curve; in most records, active means well fitted curve in the direction sought with a large enough effect; inconclusive means small, poorly fitted or top-dose-only effect, or another doubt; inactive means no such curve, though single readings can be large; an effect the other way counts as inactive or inconclusive. Potency means the concentration at half of the fitted maximal effect.

SMILES | HEK293 tox | NIH3T3 tox | NPR1 antag | SNCA expr inh | SNCA viab count | FLuc inh-1 | FLuc SDR no ATP | FLuc SDR ATP | FLuc inh-2
O=c1[nH]c(C2CCCN(Cc3cccs3)C2)nc2ccc(F)cc12 (stereo not given) | ? | ? | -3% | -21% | 4% | i | . | . | .
O=C(NCc1ccncc1)c1nc2c(o1)CCN(Cc1ccccc1)CC2 | ? | -26%[138 µM] | -24%[70.6 µM] | 3%[87.6 µM] | 6%[87.6 µM] | i | . | . | .
COCc1nc(-c2ccc(OC3CCN(C(=O)NCc4ccc(F)cc4)C3)cc2)no1 (stereo not given) | ? | ? | ? | 7% | -9% | i | . | . | .
O=C(C1CCCCC1)N1CC(N(Cc2ccccn2)C(=O)Nc2ccccc2)C1 | -2% | -20% | . | -17% | -21% | . | . | . | .
O=C(Nc1cccc(C(F)(F)F)c1)Nc1cccs1 | . | . | . | -6% | -25% | . | . | . | .
O=C(Nc1cc(-c2ccccn2)nn1-c1ccccc1)c1ccccc1Cl | ? | -20% | . | 21% | -5% | . | . | . | .
O=C(Cc1cccs1)N1CCCCCC1c1nnc(-c2ccccc2)o1 (stereo not given) | ? | -16% | . | 12% | -16% | . | . | . | .
COc1ccc(Nc2nc(-c3cccc(OC)c3)no2)cc1 | ? | -64% | ? | 94% | -15% | 2.5µM* | 21% | 16% | 7.9µM*
CCOc1ccc(C(=O)Nc2cc(-c3nc4cc(OC)ccc4o3)ccc2C)cc1[N+](=O)[O-] | . | . | . | 6% | 5% | . | 27% | 18% | ?
CC(C)C[C@@H]1N[C@H](C(=O)NCc2ccc(C#N)cc2)Cc2c[nH]c3cccc1c23 | 56µM* | 25µM* | -11%[70.6 µM] | ? | ? | i | . | . | .
O=C(Nc1ccc2ncnc(N3CCCCC3)c2c1)c1ccccc1 | ? | ? | -29% | 10% | -21% | i | . | . | .
O=C(C1CCC1)N1c2ccccc2CC1c1noc(C2CCOCC2)n1 (stereo not given) | ? | -15% | ? | 47% | 5% | 1.8µM* | 21% | 19% | ?
Cc1cnc(-c2ccccc2)n1CC1CCN(C(=O)c2ccsc2)C1 (stereo not given) | -24% | -21% | . | -3% | 3% | . | . | . | .
Cc1ccccc1C(=O)NC1CCN(c2ccnc3ccnn23)C1 (stereo not given) | ? | ? | . | -28%[87.6 µM] | 10%[87.6 µM] | . | . | . | .
COc1cccc(NC(=O)CCc2nc(-c3ccc(C(C)(C)C)cc3)no2)c1 | . | . | . | ? | 2% | . | 20% | 16% | 7µM*
O=C1C[C@H]2CC[C@@H](CN1)N2Cc1ccc(OCc2ccccc2)cc1 | ? | ? | ? | -19% | -7% | 11µM* | 13% | 11% | ?
COc1cccc(-c2noc(COc3ccccc3Cl)n2)c1 | . | . | . | 72% | 1% | . | 14% | 13% | ?
CCCN1C(=O)c2ccc(-c3nc4ccccc4s3)cc2C1=O | . | . | . | . | . | . | ? | 18% | 2µM*
Cc1cc(F)ccc1OC1(C(=O)O)CCN(c2ncnc3nc[nH]c23)CC1 | i | 5% | 4% | 6% | -1% | i | 10% | 7% | 3%
CCOC(=O)C1CCCN(C(=O)c2cn3cc(-c4ccc(F)cc4)sc3n2)C1 (stereo not given) | -6% | -19% | . | 34% | 2% | . | . | . | .
CC(=O)N1CCN(C(=O)c2ccc3nnc(-c4ccoc4)n3c2)CC1 | -1% | -7% | . | -3% | 6% | . | . | . | .
Cc1c(-c2ccccc2F)[nH]c2ccc(CNC(=O)CC3CCC(=O)N3)cc12 (stereo not given) | 35µM* | -28% | 1% | 68% | -5% | 10µM* | ? | 13% | 9.9µM*
C=CCN(C)C(=O)[C@@H]1Cc2cn(Cc3cc(C)on3)c3cccc(c23)[C@H](CC(C)C)N1 | 71µM* | 71µM* | 2%[70.6 µM] | 15%[87.6 µM] | -22%[87.6 µM] | i | . | . | .
O=C1N(c2ccccc2)C[C@H]2CN(Cc3ccccc3)CCN12 | -26%[172 µM] | -18%[138 µM] | -21%[70.6 µM] | -19%[87.6 µM] | 2%[87.6 µM] | 14µM* | 10%[49.3 µM] | 11%[49.3 µM] | ?
Cc1nn(-c2ccccc2)c2c1C(C(C)C)N(C1CCN(C(=O)c3ccncc3)C1)C2=O (stereo not given) | ? | -18% | . | . | . | . | . | . | .
COCC(=O)Nc1nc2c(s1)C[C@]1(C)CC[C@@H]3[C@H](OC(=O)[C@H]3C)[C@H]1[C@@H]2C | ? | -21%[138 µM] | 5.6µM* | ? | 4%[87.6 µM] | 0.63µM* | 6.4µM* | 4.5µM* | 1.6µM*
COc1cccc(-n2cnc3c(N/N=C/c4ccncc4)ncnc32)c1 | . | . | . | . | . | . | 24% | 14% | ?
Cc1ccc(-c2noc(-c3nc(C(C)C)no3)n2)cc1 | -10% | -5% | -20% | 153% | 4% | 7.1µM* | 10% | 11% | ?
c1ccc(CNc2nc(-c3ccccc3)no2)cc1 | ? | ? | ? | 108% | 3% | 14µM* | 19% | 14% | ?
O=C1Nc2ccccc2C12CN([S+](=O)([O-])c1cccc(C(F)(F)F)c1)C2 | -22% | ? | . | -29% | -3% | . | . | . | .
